This is a sample that favours compounds with a hit; in the whole collection about 19% have one here.
SW480 rerep – A quantitative high throughput screen for small molecules that induce DNA re-replication in SW480 colon adenocarcinoma cells. SW480 DNA re-replication, Hoechst DNA content imaging, 48 h. Potency, µM (top dose mostly 46.1 µM), actives largely listed as activators. actives 1.8% (n = 340,000); also: nearly all actives have a fitted effect of over 55% in size
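Compounds, transferred as 23 nL by pin tool, were incubated with cells for 48 hr; DNA content per nucleus was then quantified by Hoechst staining and fluorescence plate imaging.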
TDP1 cell CPT – qHTS for Inhibitors of human tyrosyl-DNA phosphodiesterase 1 (TDP1): qHTS in cells in presence of CPT; Potency, µM (top dose mostly 46.2 µM), actives largely listed as inhibitors; AID 686979, 2013; actives 12% (n = 420,000); chicken DT40 Tdp1-/-;hTDP1 cells + 20 nM CPT, ATP luminescence, 48 h; also: nearly all actives have a fitted effect of over 55% in size
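Cell growth measured by CellTiter-Glo luminescence after a minimum 48 h, 37 C compound exposure with 20 nM CPT in Tdp1-knockout DT40 cells stably expressing hTDP1, seeded 400/well; qHTS titration format.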
MCF10A rereplic – A quantitative high throughput screen for small molecules that induce DNA re-replication in MCF 10a normal breast cells | actives 2.9% (n = 350,000) | MCF 10A DNA re-replication, Hoechst nuclear intensity, 48 h | Potency, µM (titrated, usually from 46.1 µM), most hits filed as activators | AID 624296, 2012; also: nearly all actives have a fitted effect of over 50% in size
TDP1 cell noCPT – qHTS for Inhibitors of human tyrosyl-DNA phosphodiesterase 1 (TDP1): qHTS in cells in absence of CPT; actives 15% (n = 420,000); DT40 Tdp1-/- hTDP1 cells, no CPT, ATP luminescence, 48 h; Potency, µM (top dose mostly 46.2 µM), actives largely listed as inhibitors; also: nearly all actives have a fitted effect of over 55% in size
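Growth kinetics read by CellTiter-Glo luminescence after ≥48 hr at 37 °C. Cells: DT40 Tdp1-/- stably carrying human TDP1, 400 per well, compound exposure in the absence of CPT (DMSO vehicle).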
IL-1B inflam inh – qHTS for Inhibitors of Inflammasome Signaling: IL-1-beta AlphaLISA Primary Screen. THP-1 LPS/ATP IL-1B secretion, AlphaLISA, 16 h; hits give low values. activity change, % at 57.5 µM. actives 4.7% (n = 360,000); in the data active = activity change below about -50%; inconclusive = mostly about -30% to -49%
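Secreted IL-1B measured by AlphaLISA bead assay after 16 h compound exposure of THP-1 cells; compounds (final up to 57.5 uM) added 1 h before LPS (250 ng/mL) and ATP (1.25 mM) stimulation; lower signal means less secretion.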
BCR signal inh – qHTS Assay to Find Inhibitors of Chronic Active B-Cell Receptor Signaling; ABC-DLBCL IkBa-CBG/CBR reporter, luminescence ratio, 4 h; Potency, µM (highest dose often 46.1 µM), actives largely listed as inhibitors; actives 0.05% (n = 340,000); AID 493014, 2011; active = well fitted inhibition curve with a large enough effect in the signal ratio, with a control signal flat, not every such curve was filed as active; inconclusive = small, poorly fitted or top-dose-only effect, or effect the other way, or a change in a side signal; the % refers to the signal ratio
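Cell line TMD8 (human ABC DLBCL), stably expressing tet-inducible CBG68-IkBa fusion and CBR; IMDM/0.5% FBS; cpd up to 46 uM; dox induction, 4 h, 37C/5% CO2; dual luminescence; green/red ratio; MG132 control.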
Large screens that a line does not name were inactive. Unless noted, calls follow the shape of the dose curve; as a rule, active = well fitted curve in the direction sought with a large enough effect; inconclusive = small, poorly fitted or top-dose-only effect, or another doubt; inactive = no such curve, though single readings can be large; an effect the other way counts as inactive or inconclusive.

Cc1nn(C)c(C)c1CN(C(=O)C1CCC(=O)N(C2CCCCCC2)C1)C(C)C (configuration not stated)	none
C[C@@](N)(C(=O)O)[C@@H]1C[C@@H]1C(=O)O	none (no result: SW480 rerep, MCF10A rereplic, IL-1B inflam inh, BCR signal inh)
CC1CCCC(C)N1C(=O)COc1ccc([N+](=O)[O-])cc1Cl (configuration not stated)	TDP1 cell CPT inconclusive, MCF10A rereplic inconclusive, TDP1 cell noCPT inconclusive
COc1ccc(-c2csc(NC(=O)c3c(C)noc3C)n2)cc1OC	TDP1 cell CPT 21µM, TDP1 cell noCPT 15µM, IL-1B inflam inh inconclusive (no result: SW480 rerep, MCF10A rereplic, BCR signal inh)
Cc1cccc(N2CCN(C(=S)Nc3ccc4nc5n(c(=O)c4c3)CCCCC5)CC2)c1C	SW480 rerep inconclusive, TDP1 cell CPT inconclusive, MCF10A rereplic 23.1µM, TDP1 cell noCPT 20.6µM
CCC1CN(C(=O)N2CCC(C(=O)NCCc3ccccc3Cl)CC2)c2cc(C)ccc2O1 (configuration not stated)	TDP1 cell CPT 16µM, TDP1 cell noCPT 21µM (no result: SW480 rerep, MCF10A rereplic, IL-1B inflam inh, BCR signal inh)
c1csc(C(c2nnnn2C2CCCCC2)N2CCCC3(CCCCC3)C2)c1 (configuration not stated)	TDP1 cell CPT inconclusive, MCF10A rereplic inconclusive, TDP1 cell noCPT 23µM
O=C(NCCCN1CCCC1=O)C(=O)NCC1OCCCN1S(=O)(=O)c1ccccc1 (configuration not stated)	none (no result: SW480 rerep, MCF10A rereplic, BCR signal inh)
CC1C(=O)CC(c2ccccc2)N(C)C1c1ccccc1 (configuration not stated)	TDP1 cell CPT inconclusive, MCF10A rereplic 26µM, BCR signal inh inconclusive
CN(N=O)C(=O)N[C@@H]1[C@@H](O)[C@H](O)[C@@H](CO)O[C@@H]1O	none (no result: SW480 rerep, MCF10A rereplic, IL-1B inflam inh, BCR signal inh)
Cc1ccc(C)n1-c1ccc(C(=O)NN)cc1	TDP1 cell CPT 7.31µM, TDP1 cell noCPT 20.6µM, BCR signal inh inconclusive
C=CC[C@@H](CC(=O)OC(C)(C)C)C(=O)OC[C@@H]1CCCN1C(=O)[C@@H](CC=C)CC(=O)N(CCO)Cc1ccccc1	TDP1 cell CPT inconclusive, TDP1 cell noCPT inconclusive, IL-1B inflam inh -55
CCOC(=O)C1CCCN(c2nc3ccccc3nc2C(C#N)C(=O)OC(C)COC)C1 (configuration not stated)	TDP1 cell noCPT inconclusive
O=C(Nc1ccccc1)c1cc(C2CCCCN2C(=O)c2ccc3c(c2)CCO3)on1 (configuration not stated)	TDP1 cell CPT 23.1µM, TDP1 cell noCPT 18.4µM (no result: SW480 rerep, MCF10A rereplic, BCR signal inh)
CN(C)C(=S)Oc1ccccc1C1(C)OCCO1	none (no result: SW480 rerep, MCF10A rereplic, BCR signal inh)
COc1ccc(COC(=O)C2=C(C)NC(=O)NC2c2cc(Br)c(O)c(OC)c2)cc1 (configuration not stated)	MCF10A rereplic inconclusive, TDP1 cell noCPT inconclusive, BCR signal inh inconclusive
Cc1nn(-c2ccccc2)c(Cl)c1C(=O)OCC(=O)NCCc1ccccc1	TDP1 cell CPT inconclusive, TDP1 cell noCPT inconclusive, IL-1B inflam inh inconclusive, BCR signal inh inconclusive
COc1ccc(-c2nc3ccccc3o2)cc1NC(=O)COc1c(C)cc(Cl)cc1Cl	TDP1 cell CPT 2.9µM, TDP1 cell noCPT 5.2µM (no result: SW480 rerep, MCF10A rereplic, IL-1B inflam inh, BCR signal inh)
COC(=O)C1OC(=O)C2OC23[C@]2(C)C(OC(C)=O)CC4C(C)(C)C(=O)CC[C@]4(C)C2CC[C@@]13C (some centres not stated)	none (no result: SW480 rerep, MCF10A rereplic, IL-1B inflam inh, BCR signal inh)
CCC(C)n1c(/C=C/c2ccccc2)nc2ccccc21 (configuration not stated)	TDP1 cell CPT inconclusive, TDP1 cell noCPT inconclusive
Cc1ccccc1NC(=O)C[n+]1cc(-c2ccccc2)n2c1CCC2	none
Cc1csc2nc(O)c(C(=O)NCCC3=CCCCC3)c(=O)n12	TDP1 cell CPT 15µM, MCF10A rereplic inconclusive, TDP1 cell noCPT 7.3µM
O=C(C1CCCN(S(=O)(=O)c2cccc3nonc23)C1)N1CCC(Cc2ccccc2)CC1 (configuration not stated)	SW480 rerep inconclusive, TDP1 cell CPT 21µM, MCF10A rereplic inconclusive, TDP1 cell noCPT 18µM, IL-1B inflam inh inconclusive (no result: BCR signal inh)
CCn1c(-c2ccc(N)cc2)nc2ccccc21	none
Cc1ccc(/C=N/Nc2nc(C)cc(C)n2)cc1	TDP1 cell noCPT inconclusive
